From PubChem BioAssay AID743294 (Broad Institute, 2014)
Entries with a potency or affinity are not part of this list. Calls of active or inactive are those of the source.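 Rule for the calls: active = compounds lowering fluorescence whose fitted half-maximal dose is at most twice the top valid dose; inconclusive = flat fit between -70% and -30%, or poor curve fit; inactive = the rest.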

Biological target: Caspase-8 (Homo sapiens) (UniProt Q14790)
Test: caspase-8 inhibition counter-screen, dose response, selectivity assay for caspase-6 inhibitor project, biochemical, Z-IETD-R110 fluorescence, cherry-picked samples (AID 743294)

Sequence of Caspase-8 (Homo sapiens) (Q14790 whole entry, looked up): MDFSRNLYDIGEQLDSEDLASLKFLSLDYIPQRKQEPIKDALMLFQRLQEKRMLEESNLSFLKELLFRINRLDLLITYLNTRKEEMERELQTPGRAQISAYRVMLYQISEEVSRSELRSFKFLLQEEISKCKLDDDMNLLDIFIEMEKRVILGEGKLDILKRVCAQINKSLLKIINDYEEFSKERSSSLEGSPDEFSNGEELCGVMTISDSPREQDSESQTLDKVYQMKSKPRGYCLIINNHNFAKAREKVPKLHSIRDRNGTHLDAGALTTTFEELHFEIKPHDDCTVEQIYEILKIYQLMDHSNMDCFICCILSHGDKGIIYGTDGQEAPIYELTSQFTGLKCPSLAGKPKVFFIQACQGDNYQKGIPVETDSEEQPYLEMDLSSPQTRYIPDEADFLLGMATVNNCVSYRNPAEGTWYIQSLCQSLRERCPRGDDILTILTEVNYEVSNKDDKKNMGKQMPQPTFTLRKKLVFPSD

SMILES	outcome
O=c1cc2c(=O)oc3cc(O)c(O)oc3c2c(O)c1O	inactive
CCN(CC)CCCC(C)n1c2nc(=O)[nH]c(=O)c-2nc2cc(Cl)ccc21 (centres undefined)	inactive
Cc1oc2c(cc(NS(=O)(=O)c3ccc(C(C)C)cc3)c3ccccc32)c1C(=O)O	inactive
O=[N+]([O-])c1c(Nc2ccccn2)cc(Cl)c2nonc12	inactive
CC(CNc1ccccc1O)C(=O)O (centres undefined)	inactive
CO[C@H]1CN(C)C(=O)c2cc(NC(C)=O)ccc2OC[C@@H](C)N(C(=O)CC2CC2)C[C@H]1C	inactive
Nc1c(O)cccc1C(=O)O	inactive
Cc1ccc(S(=O)c2ccc([N+](=O)[O-])c3nonc23)cc1 (centres undefined)	inactive
Cc1ccc(S(=O)(=O)Nc2csc(C)c2C(=O)O)cc1	inactive
O=C(Nc1ccc2nc3n(c(=O)c2c1)CCCCC3)c1c(F)ccc([N+](=O)[O-])c1F	inactive
COc1ccc([N+](=O)[O-])cc1NC(=O)CCS(=O)(=O)c1ccc(Br)cc1	inactive
O=C(CCO)c1ccc(O)cc1	inactive
O=C(O)Cc1ccc(-n2cccc2)cc1	inactive
O=C(C[C@@H]1C[C@H]2c3cc(NC(=O)NC4CCCCC4)ccc3O[C@H]2[C@H](CO)O1)NCc1ccccn1	inactive
CCCCNC(=O)c1nc(C2CCNCC2)oc1-c1cccc(C(F)(F)F)c1	inactive
Cc1cc(C=O)c(C)n1-c1ccc(Cl)c(C(=O)O)c1	inactive
COc1cc(NC(C)CCCNC(C)C)c2ncccc2c1OC (centres undefined)	inactive
CCOC(=O)c1sc2nc(OCCN3CCOCC3)cc(C)c2c1N	inactive
O=P(c1ccccc1)(c1ccccc1)c1cc(S(=O)(=O)O)ccc1O	inactive
